Bioassay records: PubChem, National Center for Advancing Translational Sciences (NCATS)
Rows were chosen to be rich in hits. Some 2.2% of all compounds tested hit in one or more screens of this group.
FUS yeast rescue: rescues growth of FUS-expressing yeast; actives 0.24% (n = 390,000); Potency, µM (top dose mostly 76.6 µM), hits mostly activators; S. cerevisiae FUS-expressing, growth rescue, OD600, 24 h; further: nearly all actives have a fitted effect of over 55% in size
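Steps: raffinose overnight preculture; dilution to OD 0.005 in 2% galactose minimal medium; compound addition (concentration series); 24hr at 30C, 99% humidity; absorbance read at 600 nm.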
aSyn yeast inh: inhibitors of alpha-synuclein toxicity in yeast; AID 652106; actives 0.14% (n = 370,000); Potency, µM (top dose mostly 46.1 µM), actives largely listed as activators; Yeast expressing alpha-synuclein, growth rescue, BacTiter-Glo, 24 h; further: nearly all actives have a fitted effect of over 65% in size
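Readout is rescue of growth in alpha-synuclein-expressing yeast, so inhibitors of toxicity appear as activators. Growth after 24 hr at 30 deg C in galactose medium is quantified by luminescence.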
TDP43 rescue: inhibitors of TDP-43 toxicity in yeast | actives 1.8% (n = 410,000) | Potency, µM (top dose mostly 46.1 µM), actives largely listed as activators | AID 652104 | TDP-43 expressing yeast growth rescue, BacTiter-Glo, 24 h; further: nearly all actives have a fitted effect of over 50% in size
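Yeast cells expressing TDP-43 under galactose induction are exposed to compounds for 24 hr at 30 deg C. BacTiter-Glo luminescence measures growth, so protective compounds score as activators.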
Mito fusion act: inhibitors of mitochondrial division or activators of mitochondrial fusion. S. cerevisiae fusion-defective mutant growth rescue, CellTiterGlo 48 h. Potency, µM (top dose mostly 46.1 µM), usual class: activators. actives 0.23% (n = 320,000); further: nearly all actives have a fitted effect of over 45% in size
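Yeast fusion mutant, YPEG (non-fermentable carbon), compound, 48 h at 37C non-permissive; CellTiterGlo added, 10 min RT, luminescence read. Rescued growth = division inhibition.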
Abeta rescue: A-beta toxicity reversal in yeast. yeast expressing A-beta42, growth rescue, OD600, 48 h; response scale: 0% DMSO, 100% iron-clioquinol control. Potency, µM (doses to about 46.1 µM), most hits filed as activators. actives 0.063% (n = 410,000). AID 1347071; further: nearly all actives have a fitted effect of over 55% in size
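Growth rescue measured by 600 nm absorbance after 48 h yeast culture at 30 C with compound. Values normalized between DMSO and an equimolar ferric chloride plus clioquinol control.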
ERG-DNA inh: inhibitors of human ERG Ets domain-DNA interaction; P11308; fluorescence polarization, His-ERG Ets domain / labelled DNA; Potency, µM (doses to about 76.9 µM), hits mostly inhibitors; actives 0.028% (n = 370,000); AID 624246; active means well fitted inhibition curve with a large enough effect in the polarisation, with a control signal flat; inconclusive means small, poorly fitted or top-dose-only effect, or effect the other way, or a change in a side signal; inactive means no such curve, though single readings can be large or run the other way; the % refers to the polarisation;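 further: polarization taken with two DNA probes labelled with fluorescein and Texas red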
Target sequence (P11308 whole entry, looked up, the tested form may be a part): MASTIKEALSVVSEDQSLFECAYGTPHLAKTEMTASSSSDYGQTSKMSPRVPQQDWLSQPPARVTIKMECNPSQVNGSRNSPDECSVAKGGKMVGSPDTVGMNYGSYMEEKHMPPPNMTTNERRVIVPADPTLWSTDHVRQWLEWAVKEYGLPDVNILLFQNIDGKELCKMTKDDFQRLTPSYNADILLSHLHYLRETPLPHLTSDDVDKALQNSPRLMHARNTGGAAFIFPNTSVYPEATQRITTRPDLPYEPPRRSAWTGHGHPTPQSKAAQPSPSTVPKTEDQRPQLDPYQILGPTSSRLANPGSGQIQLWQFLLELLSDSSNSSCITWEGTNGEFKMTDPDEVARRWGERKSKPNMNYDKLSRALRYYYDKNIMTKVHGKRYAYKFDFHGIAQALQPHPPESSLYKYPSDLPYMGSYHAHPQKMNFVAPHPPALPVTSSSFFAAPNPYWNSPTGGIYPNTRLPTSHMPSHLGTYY
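His-tagged ERG Ets domain (1 uM in the protein solution; 300mM KCl, 50mM Tris-HCl, 1mM EDTA, 1mM DTT, pH 7.5) received compound, then a probe mix of 5 nM fluorescein-DNA and 100nM Texas-615-DNA. Fluorescence polarization was read for both dyes.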
A number is an active result. Unless noted, the call rests on the fitted dose curve; in most records, active means well fitted curve in the direction sought with a large enough effect; inconclusive means small, poorly fitted or top-dose-only effect, or another doubt; inactive means no such curve, though single readings can be large; an effect the other way counts as inactive or inconclusive.

For c1ccc(Sc2ncnc3c2oc2ccccc23)cc1 the results were FUS yeast rescue inactive, aSyn yeast inh inactive, TDP43 rescue 12.6µM, Mito fusion act inactive, Abeta rescue inactive and ERG-DNA inh inactive.
COc1ccc(-n2ncc(C(=O)NCc3ccc4c(c3)OCO4)c2C2CCN(C(=O)OC(C)(C)C)CC2)cc1 was read as FUS yeast rescue 32µM, TDP43 rescue inactive, Abeta rescue inactive and ERG-DNA inh inactive.
For COc1cc(C(=S)N2CCN(c3ccccc3Cl)CC2)cc(O)c1O the results were FUS yeast rescue inactive, aSyn yeast inh inactive, TDP43 rescue inactive, Mito fusion act inactive, Abeta rescue inactive and ERG-DNA inh inactive.
For COc1cccc(/C=C2\CC3(OC(=O)C(C)(C)C)CCCN2C3)c1 (configuration not stated) the results were FUS yeast rescue inactive.
For CCn1c(CSc2n[nH]c(N)n2)nc2cc(C(=O)O)ccc21 the results were FUS yeast rescue inactive, aSyn yeast inh inactive, TDP43 rescue inactive, Mito fusion act inactive, Abeta rescue inactive and ERG-DNA inh 16µM.
For O=C1CC(c2ccc(F)cc2)CC2=C1C=Nc1ccccc1N2 (configuration not stated) the results were FUS yeast rescue inactive, aSyn yeast inh inactive, TDP43 rescue 22µM, Mito fusion act inactive, Abeta rescue inactive and ERG-DNA inh inactive.
For CCn1c(C)c(C)c2cc(C(=O)Nc3cccc(Cl)c3)ccc21 the results were FUS yeast rescue inactive, aSyn yeast inh inactive, TDP43 rescue inactive, Mito fusion act inactive, Abeta rescue inactive and ERG-DNA inh inactive.
N#Cc1cccc(NC(=O)CCNS(=O)(=O)c2ccc3c(c2)CCN3C(=O)C2CC2)c1 was read as FUS yeast rescue inactive, aSyn yeast inh inactive, TDP43 rescue inactive, Abeta rescue inactive and ERG-DNA inh inactive.
For CCCCOc1ccc(NC(=O)Nc2nnc(C)s2)cc1 the results were FUS yeast rescue inactive, aSyn yeast inh 1.26µM, TDP43 rescue inactive, Mito fusion act inactive, Abeta rescue inactive and ERG-DNA inh inactive.
Screening COc1ccc(-c2nc3c(C)cc(Br)cn3c2Cc2cccc(F)c2)cc1OC returned FUS yeast rescue inconclusive, aSyn yeast inh inactive, TDP43 rescue 15.8µM and Abeta rescue inactive.
For Brc1ccc(-c2nnc(-c3cccnc3)o2)cc1 the results were FUS yeast rescue inactive, aSyn yeast inh inactive, TDP43 rescue 10µM, Abeta rescue inactive and ERG-DNA inh inactive.
`CCc1ccc(NC(=O)CSc2nc3ccccc3nc2Cc2ccccc2OC)cc1` gave FUS yeast rescue inactive, TDP43 rescue inactive, Abeta rescue inactive and ERG-DNA inh inactive.
Screening O=S(=O)(c1ccc2c(c1)CCCC2)N1CCN(c2nc(-c3ccccc3)nc3ccccc23)CC1 returned aSyn yeast inh inactive.
`COc1cccc(N2C(=O)C(CC(=O)Nc3ccccc3)N(CCc3sccc3C)C2=O)c1` (configuration not stated) gave FUS yeast rescue inconclusive, TDP43 rescue inactive, Abeta rescue inactive and ERG-DNA inh inactive.
For COCCCN1C(=O)[C@H](CC(=O)N2CCSCC2)[C@]2(C(=O)OC)CCCCC=C12 the results were FUS yeast rescue inactive.
For Cc1cccc(-n2ncc3c(NC4CCCCC4)ncnc32)c1 the results were FUS yeast rescue inactive, aSyn yeast inh inactive, TDP43 rescue inactive, Mito fusion act inactive, Abeta rescue inactive and ERG-DNA inh inactive.
Screening C/C=C/C1=CC(=O)C[C@H](c2ccc3c(c2)OCO3)C1 returned FUS yeast rescue inactive, aSyn yeast inh inactive, TDP43 rescue 11µM, Mito fusion act inactive, Abeta rescue inactive and ERG-DNA inh inactive.
